How the values were obtained:
Format in all cases: functional
[1] = target: Solute carrier family 2, facilitated glucose transporter member 1 (Homo sapiens) (UniProt P11166); test: ST_JUDE_LEISH: Cytotoxicity at 2uM final concentration against transgenic Leishmania Mexicana promastigotes LmGLUT1 that are glucose transport deficient and complemented with the human glucose transporter GLUT1. Activity is measured by DNA content using SYBR green in vitro
[2] = target: Hexose transporter 1 (Plasmodium falciparum) (UniProt O97467); test: ST_JUDE_LEISH: Cytotoxicity at 2uM final concentration against transgenic Leishmania Mexicana promastigotes LmPfHT that are glucose transport deficient and complemented with the Plasmodium falciparum hexose transporter. Activity is measured by DNA content using SYBR green in vitro
[3] = target: Glucose transporter (Leishmania mexicana) (UniProt O61059); test: ST_JUDE_LEISH: Cytotoxicity at 2uM final concentration against transgenic Leishmania Mexicana promastigotes LmGT2 that are glucose transport deficient and complemented with the L. Mexicana glucose transporter 2. Activity is measured by DNA content using SYBR green in vitro

Sequence of Solute carrier family 2, facilitated glucose transporter member 1 (Homo sapiens) (P11166 whole entry): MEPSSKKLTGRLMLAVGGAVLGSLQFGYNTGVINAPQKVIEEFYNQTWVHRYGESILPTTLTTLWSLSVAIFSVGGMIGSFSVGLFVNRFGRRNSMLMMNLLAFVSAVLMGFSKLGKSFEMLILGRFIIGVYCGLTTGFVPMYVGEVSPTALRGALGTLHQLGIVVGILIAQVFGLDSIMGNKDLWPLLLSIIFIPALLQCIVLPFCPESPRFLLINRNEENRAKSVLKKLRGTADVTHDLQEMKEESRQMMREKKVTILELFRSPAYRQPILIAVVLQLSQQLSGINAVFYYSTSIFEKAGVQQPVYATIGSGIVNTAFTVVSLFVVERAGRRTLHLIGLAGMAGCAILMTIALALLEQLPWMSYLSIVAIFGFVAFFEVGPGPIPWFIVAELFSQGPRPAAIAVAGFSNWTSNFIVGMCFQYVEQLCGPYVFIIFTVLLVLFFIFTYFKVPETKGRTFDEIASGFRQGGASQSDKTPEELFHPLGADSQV

Structure (SMILES) | inhibition [1] [%] | inhibition [2] [%] | inhibition [3] [%]
CO/C(=C\C=C\c1cc2cc(Cl)c(Cl)cc2[nH]1)C(=O)NCCCNCCN(C)c1ccccc1 | 4.77 | 2.76 | 1.74
CCCCNCc1cc(Cl)c2ccccc2c1O | 7.17 | 7.57 | 6.58
COc1ccc2ncc(C#N)c(CCN3CCC(NCc4ccc5c(c4)OCCO5)CC3)c2c1 | 48.5 | 64.6 | 83.2
COc1ccccc1CN1CCC(NC(=O)c2ccc(-c3cccc(Cl)c3)s2)CC1 | 8.99 | 8.66 | 2.23
CC1(C)NC(N)=NC(=N)N1OCCOc1ccc(Cc2ccccc2)cc1 | 1.41 | 0.91 | 0.68
COc1cc2ncnc(Nc3ccc(OCc4ccccc4Br)c(Cl)c3)c2cc1OC | -3.06 | 1.28 | 6.38
Cc1cc(F)ccc1[C@H]1CNCCN1C(=O)N(C)[C@@H](C)c1cc(C(F)(F)F)cc(C(F)(F)F)c1 | -0.55 | -0.16 | -2.72
COCCN1CCC(N(CC2(O)CCN(c3ccc(C(F)(F)F)cc3)CC2)C(=O)Cn2c(SCc3cccc(F)c3F)cc(=O)c3ccccc32)CC1 | -0.38 | 0.65 | 0.85
CSc1ccc(CN2CCC(NC(=O)c3ccc(-c4cccc(C(F)(F)F)c4)s3)CC2)cc1 | 3.18 | 0.48 | 3.3
Oc1cccc2c1CC(NCc1ccccc1)CC2 (stereo not drawn) | 1.86 | 1.22 | 2.32
Cn1nccc1C(=O)NCCNCc1ccc(-c2cccc(-c3nc4cc(F)ccc4[nH]3)c2)cc1 | -0.28 | -4.29 | -1.92
CS(=O)(=O)c1ccc(CNCc2ccc(-c3ccc(-c4nc5cc(C(F)(F)F)ccc5[nH]4)cc3)cc2)cc1 | 2.96 | 1.96 | 2.3
c1cncc(-c2cc(N3CCCCC3)nc(-c3ccncc3)n2)c1 | 8.22 | 6.14 | 4.53
CC(C)(C)OC(=O)NCc1ccc(Nc2nnc(-c3cccc(C(=O)NCCC(c4ccccc4)c4ccccc4)c3)o2)cc1 | 8.74 | 10.6 | 7.8
CCC1CCCCN1S(=O)(=O)c1ccc(NC(=O)c2cc(C)on2)cc1 (stereo not drawn) | 2.22 | 0.15 | 3.74
CCCc1ccc(N2C(N)=NC(N)=NC2(C)C)cc1 | 1.9 | 1.17 | -2.29
COc1ccc(CCn2c(=N)c(C(=O)NCc3cccnc3)cc3c(=O)n4cccc(C)c4nc32)cc1 | 5.3 | 4.73 | 0.26
COc1ccccc1-c1cccc(-c2cccc(NC(=O)c3ccc([N+](=O)[O-])o3)c2)n1 | 11.2 | 16.8 | 9.06

Structure (SMILES) | inhibition [1] [%] | inhibition [2] [%] | inhibition [3] [%]
CCCCc1ccc(-c2ccc(-c3c(C)[nH]c(C)c(Br)c3=O)cn2)cc1 | 2.88 | 3.53 | 1.52
CC(=O)Nc1nc(C(=O)Nc2cccc(-c3ccc(-c4nc5cccc(C)c5[nH]4)cc3)c2)cs1 | 8.06 | 7.51 | 6.75
COc1cccc(C(=O)N2CCN(Cc3cccc(NC(=O)c4cccs4)c3)CC2)c1 | 2.14 | 2.18 | 5.14
COc1cc(C(=O)N2CCN(C(C)C)CC2)ccc1CN(C)CCCCN1CCN(c2cccc(Cl)c2Cl)CC1 | 1.77 | 1.73 | 0.12
CC(CN(C)C)C(=O)Nc1ccc(-c2cccc(-c3nc4ccccc4[nH]3)c2)cc1 (stereo not drawn) | 5.14 | 4.81 | 8.05
N#Cc1cccc(C(=O)Nc2cccc(-c3ccc(C(=O)NCCCN4CCOCC4)cc3)c2)c1 | 6.85 | 5.61 | 5.11
CCN(CC)c1nc(-c2ccccc2)cc(-c2ccccc2)c1C#N | 1.31 | 1.62 | -0.21
COc1ccc(CNC2CCN(C)CC2)cc1-c1ccc(S(=O)(=O)NCc2ccccc2)s1 | 9.42 | 11.8 | 11.2
CCCCOc1cc(CNCCCCCCNCc2cc(OCCCC)cc3ccccc23)c2ccccc2c1 | 4.98 | 0.76 | -2.17
O=C(/C=C/c1ccc(Cl)c(Cl)c1)NCC(CCCN1CCC(c2c[nH]c3ccccc23)CC1)c1ccccc1 (stereo not drawn) | 3.06 | -1.36 | 2.05
Cc1ccc(C2(CN3CCC(NC(=O)c4n[nH]cc4Cl)CC3)CCCCC2)cc1 | -1.34 | 0.31 | -0.37
Cc1nc(-c2nc(NCc3ccc4c(c3)OCO4)ncc2-c2ccsc2)sc1C | -0.05 | -0.48 | 0.68
O=C(Nc1ccc2c(c1)CCN(C1CCC1)CC2)c1cn(-c2ccccc2)nc1-c1ccccc1 | 5.38 | 3.65 | 0.52
CN1CCN(c2ccnc3ccc(NC(=O)Nc4ccc(-c5ccccc5)cc4)cc23)CC1 | 3.26 | 2.25 | 2.96
CCCCCCCc1c(C)nc2cc(OC)ccc2c1O | 7.36 | 9.59 | 7.02
COc1ccc(Nc2ncc3c(-c4cccc(NC(=O)Cc5ccc(O)cc5)c4)c[nH]c3n2)cc1OC | 9.41 | 5.77 | 8.19
COc1ccc2c(NN=Cc3cccc(C)n3)ccnc2c1 | 4.32 | 5.22 | 5.4
COc1cc(Nc2ccnc3ccc(C(F)(F)F)cc23)cc(OC)c1OC | 18.2 | 23.1 | 12.6

Source: ChEMBL document CHEMBL3433997, “St. Jude Leishmania screening dataset” (2016)
